From PubChem BioAssay
Lmaj promast – inhibitors of Leishmania major promastigote growth | 200,000 tested, 9% active | inhibition, % at 10 µM | Leishmania major promastigotes, resazurin fluorescence viability; in the data active = inhibition above about 50%;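 note: promastigotes grown with compound for 44 hours at 28 °C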
WT yeast gro inh – growth inhibition of WT yeast, mitochondrial fusion screen. mitochondrial fusion phenotypic screen, WT strain. inhibition, % at 10 µM. 190,000 tested, 2.1% active; in the data active = inhibition above about 58%; tested in S. cerevisiae
Insulin prom up – MIN6 insulin promoter up-regulation | MIN6 insulin promoter-GFP reporter, high-content imaging; active compounds read high | z-score at 5 µM | 190,000 tested, 0.3% active | AID 1625;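 active = z-score above 3 at 5 µM with at least 500 cells counted in the well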
Autophagy HCS – modulators of autophagy; MEF GFP-LC3 puncta imaging; test concentration mostly 10 µM; calls only at 10 µM (by protocol); 190,000 tested, 0.98% active;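 active = percentage of spot-positive cells more than 3 SD above its plate mean, without a fluorescence outlier flag or 80% toxicity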;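 note: spot-positive cell cutoff set from DMSO-treated cells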
Insulin prom inh – TRM-6 insulin promoter activity inhibition; TRM-6 cells (human fetal islet line), insulin promoter-eGFP reporter, imaging; reporter expression induced with tamoxifen; 130,000 tested, 0.9% active; inhibition, % at 2 µM;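 active = inhibition above the mean plus 3 SD, with well images judged a real hit on visual review, cut at about 60% in these data, passing the limit was not always enough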
Numbers without * were called inactive. This is a sample that favours compounds with a hit; in the whole collection about 11% have one here.

How did CCOC(=O)C1=C(CN2CC(C)CC(C)C2)NC(=O)NC1c1ccc2c(c1)OCO2 (centres undefined) do in these assays?
Lmaj promast: 33.3; WT yeast gro inh: 11.8; Insulin prom up: 0.17; Autophagy HCS: inactive; Insulin prom inh: -100.0

Results for O=C(Cc1cn(Cc2cccc(Cl)c2)c2ccccc12)N1CCCC1 ?
Lmaj promast: 98.5*; WT yeast gro inh: 14.0; Insulin prom up: 0.63; Autophagy HCS: inactive; Insulin prom inh: -78.6

Results for CS(=O)(=O)N1CCN(C(=O)Cc2ccccc2Cl)CC1 ?
Lmaj promast: -6.0; WT yeast gro inh: 3.5; Insulin prom up: 0.1; Autophagy HCS: inactive; Insulin prom inh: -50.0

How did C=CCNC(=O)/C(C#N)=C/c1ccc2c(c1)OCCO2 do in these assays?
Lmaj promast: -0.6; WT yeast gro inh: 4.6; Insulin prom up: -0.3; Autophagy HCS: inactive; Insulin prom inh: -37.1

Results for C=C(C)C1CC=C(C)/C(=N/NC(=O)c2ccc(NC(=O)CC)cc2)C1 (centres undefined) ?
Lmaj promast: 99.2*; WT yeast gro inh: 10.7; Insulin prom up: 0.81; Autophagy HCS: inactive; Insulin prom inh: -35.1

Results for CCC(=Nc1ccccc1O)C1=C(O)CC(c2ccccc2)CC1=O (centres undefined) ?
Insulin prom up: 0.1

Results for CCOc1ccc(C(=O)CCN2CCCCCC2)cc1 ?
Lmaj promast: 100.2*; WT yeast gro inh: -12.3; Insulin prom up: -0.91; Autophagy HCS: inactive

How did C=CCn1c(O)c(N=NC(=S)Nc2ccccc2F)c2ccccc21 do in these assays?
Lmaj promast: 96.4*; WT yeast gro inh: 22.8; Insulin prom up: -2.44; Autophagy HCS: inactive

How did CC1CC(C)(C)CC2(C1)NC(=O)N(CC(=O)NC1CCCc3ccccc31)C2=O (centres undefined) do in these assays?
Lmaj promast: 7.9; WT yeast gro inh: 12.8; Insulin prom up: 0.85; Autophagy HCS: inactive; Insulin prom inh: -35.7

What do the screens show for `CCCN1C2CCCC1CC(NC(=S)Nc1cc(C)ccc1C)C2` (centres undefined)?
Lmaj promast: 89.9*; WT yeast gro inh: -3.8; Autophagy HCS: inactive; Insulin prom inh: -19.4

What do the screens show for `COc1ccc2c(c1)nc(SCC(=O)c1cccs1)n2C`?
Lmaj promast: 2.4; WT yeast gro inh: -11.3; Insulin prom up: -0.72; Autophagy HCS: inactive; Insulin prom inh: 0.0

How did CCc1c(C)nc(Nc2nc(C)c3cc(OC)ccc3n2)[nH]c1=O do in these assays?
Lmaj promast: 98.4*; WT yeast gro inh: 49.2; Insulin prom up: -1.45; Autophagy HCS: inactive; Insulin prom inh: -14.3

Results for Fc1ccccc1CSc1ncnc2sc3c(c12)CCCC3 ?
Lmaj promast: 6.7; WT yeast gro inh: 50.6; Insulin prom up: 1.44; Autophagy HCS: inactive

What do the screens show for `S=c1nc(-c2sccc2OCc2ccc(Cl)cc2Cl)[nH][nH]1`?
Lmaj promast: -3.6; WT yeast gro inh: 64.4*; Insulin prom up: 0.44; Autophagy HCS: inactive

How did CC(C)c1nnc(SCC(=O)NCc2ccco2)n1C do in these assays?
Lmaj promast: -3.2; WT yeast gro inh: -7.6; Insulin prom up: -1.06; Autophagy HCS: inactive; Insulin prom inh: 11.1

Results for C/C(=N/NC(=O)CNC(=O)Cc1ccccc1)c1ccc(Cl)cc1 ?
Insulin prom up: 0.21

How did CC(=O)Nc1ccc(CN2CCN(CCc3ccccc3)C(CCO)C2)cc1 (centres undefined) do in these assays?
Lmaj promast: 2.5; WT yeast gro inh: 6.9; Insulin prom up: -0.37; Autophagy HCS: inactive

Results for CCc1nc2ccccc2n1Cc1ccccc1F ?
Lmaj promast: 12.7; WT yeast gro inh: -4.6; Insulin prom up: -0.28; Autophagy HCS: inactive

Results for Cc1ccsc1C(=O)NCCC(c1ccccc1)c1ccccc1 ?
Lmaj promast: 40.4; WT yeast gro inh: 67.1*; Insulin prom up: 0.31; Autophagy HCS: inactive

What do the screens show for `O=C(C1=C[C@@H](c2ccc3c(c2)OCO3)C[C@@H](OCc2ccc(CO)cc2)O1)N1CCOCC1`?
Lmaj promast: 6.9; WT yeast gro inh: -0.6; Insulin prom up: -0.41; Autophagy HCS: inactive

What do the screens show for `CCN(CC(=O)NC(c1ccccc1)c1ccccc1)Cc1nc2ccccc2c(=O)[nH]1`?
Lmaj promast: 54.0*; WT yeast gro inh: -3.8; Insulin prom up: 0.47; Autophagy HCS: inactive; Insulin prom inh: -5.1

What do the screens show for `COc1cc(NC(=O)Cc2cccs2)c(C(=O)O)cc1OC`?
Lmaj promast: -5.0; WT yeast gro inh: 1.0; Insulin prom up: 0.72; Autophagy HCS: inactive

What do the screens show for `O=C(NCc1ccccc1Cl)c1ccccc1CCc1ccccc1`?
Lmaj promast: 53.7*; WT yeast gro inh: -9.8; Insulin prom up: 0.33; Autophagy HCS: inactive; Insulin prom inh: 0.0

How did COc1ccc2o/c(=N\O)c(C(=O)Nc3ccccc3OC)cc2c1 do in these assays?
Lmaj promast: 97.3*; WT yeast gro inh: -4.0; Insulin prom up: -0.2; Autophagy HCS: inactive; Insulin prom inh: 0.0

Results for N#CC(c1nc2ccccc2nc1N1CCCC1)S(=O)(=O)c1ccccc1 (centres undefined) ?
Lmaj promast: 5.1; WT yeast gro inh: 7.8; Insulin prom up: -0.16; Autophagy HCS: inactive

How did CC1=NNC(=O)C1CCC(=O)N/N=C/c1ccc(C)cc1 (centres undefined) do in these assays?
Insulin prom up: 3.3*

Results for CC(C)CC(=O)NC(C)C(c1cccs1)N1CCOCC1 (centres undefined) ?
Insulin prom up: -0.3

How did COc1ccc(CN2C(=O)/C(=C/c3ccncc3)SC2=S)cc1 do in these assays?
Lmaj promast: 67.8*; WT yeast gro inh: 0.4; Insulin prom up: 0.54; Autophagy HCS: inactive; Insulin prom inh: -8.8

How did CCC1(C)Cc2ccccc2-c2nc(NCCO)n(-c3ccc(C)cc3)c(=O)c21 (centres undefined) do in these assays?
Lmaj promast: 63.3*; WT yeast gro inh: -6.9; Insulin prom up: 0.34; Autophagy HCS: inactive; Insulin prom inh: -64.5

Results for Cn1c(=O)c2c(SCc3cccnc3)nc(C3CC3)nc2n(C)c1=O ?
Lmaj promast: 52.7*; WT yeast gro inh: 4.9; Insulin prom up: -0.96; Autophagy HCS: inactive

Results for Cc1ccc(S(=O)(=O)/C(C#N)=C/c2c(Oc3ccc(Cl)cc3)nc3c(C)cccn3c2=O)cc1 ?
Lmaj promast: 76.9*; WT yeast gro inh: 29.6; Insulin prom up: 0.23; Autophagy HCS: inactive; Insulin prom inh: 25.0

Results for COc1cc(CN2CC(=O)N(c3ccc(C)cc3)C2=S)cc(OC)c1OC ?
Lmaj promast: 81.9*; WT yeast gro inh: -15.7; Insulin prom up: 0.57; Autophagy HCS: inactive; Insulin prom inh: 8.1
